# From ChEMBL document CHEMBL1961873, “Compounds: GSK PKIS; Assays: Nanosyn kinase panel” (2012)
# Experiments:
# [1] = target: Sphingosine kinase 1 (Homo sapiens) (UniProt Q9NYA1); conditions: at 1 µM;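 also: mean SPHK1 inhibition value reported from the GSK PKIS kinase panel screen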
# [2] = target: T1, Sphingosine kinase 2 (Homo sapiens) (UniProt Q9NRA0); conditions: at 0.1 µM
# T1 sequence (whole entry): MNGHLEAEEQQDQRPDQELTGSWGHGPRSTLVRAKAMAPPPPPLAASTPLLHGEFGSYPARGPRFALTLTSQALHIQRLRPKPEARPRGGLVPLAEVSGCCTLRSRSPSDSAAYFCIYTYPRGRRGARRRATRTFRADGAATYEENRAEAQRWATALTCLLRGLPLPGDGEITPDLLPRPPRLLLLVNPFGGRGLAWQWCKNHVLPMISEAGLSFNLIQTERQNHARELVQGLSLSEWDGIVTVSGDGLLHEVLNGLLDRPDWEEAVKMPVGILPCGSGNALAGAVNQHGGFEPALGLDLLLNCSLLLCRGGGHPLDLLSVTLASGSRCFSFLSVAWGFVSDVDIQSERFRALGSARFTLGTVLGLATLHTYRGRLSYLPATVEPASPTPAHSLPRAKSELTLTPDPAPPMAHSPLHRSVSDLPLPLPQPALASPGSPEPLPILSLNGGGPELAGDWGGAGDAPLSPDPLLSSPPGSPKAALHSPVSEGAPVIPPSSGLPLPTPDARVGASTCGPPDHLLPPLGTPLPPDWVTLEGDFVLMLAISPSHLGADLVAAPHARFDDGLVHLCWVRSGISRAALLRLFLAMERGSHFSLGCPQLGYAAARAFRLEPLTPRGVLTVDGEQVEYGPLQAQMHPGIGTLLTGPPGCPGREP
# [3] = target: T1, Sphingosine kinase 2 (Homo sapiens); conditions: at 1 µM
# [4] = target: Casein kinase II subunit alpha (Homo sapiens) (UniProt P68400); conditions: at 0.1 µM
# Chain of Casein kinase II subunit alpha (Homo sapiens) (P68400 whole entry, looked up): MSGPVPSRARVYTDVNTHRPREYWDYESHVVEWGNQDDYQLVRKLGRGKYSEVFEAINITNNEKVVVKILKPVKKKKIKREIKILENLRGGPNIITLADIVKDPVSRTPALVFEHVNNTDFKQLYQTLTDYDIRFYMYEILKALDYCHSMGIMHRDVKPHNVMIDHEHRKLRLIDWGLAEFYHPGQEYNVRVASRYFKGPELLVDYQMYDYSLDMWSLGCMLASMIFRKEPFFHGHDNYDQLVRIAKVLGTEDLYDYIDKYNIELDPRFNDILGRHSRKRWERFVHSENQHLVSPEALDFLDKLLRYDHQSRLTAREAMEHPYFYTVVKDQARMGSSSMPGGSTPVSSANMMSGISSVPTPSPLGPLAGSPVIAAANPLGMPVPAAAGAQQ
# [5] = target: Casein kinase II subunit alpha (Homo sapiens) (UniProt P68400); conditions: at 1 µM
# [6] = target: T2, Inhibitor of nuclear factor kappa-B kinase subunit alpha (Homo sapiens) (UniProt O15111); conditions: at 0.1 µM
# T2 sequence (whole entry): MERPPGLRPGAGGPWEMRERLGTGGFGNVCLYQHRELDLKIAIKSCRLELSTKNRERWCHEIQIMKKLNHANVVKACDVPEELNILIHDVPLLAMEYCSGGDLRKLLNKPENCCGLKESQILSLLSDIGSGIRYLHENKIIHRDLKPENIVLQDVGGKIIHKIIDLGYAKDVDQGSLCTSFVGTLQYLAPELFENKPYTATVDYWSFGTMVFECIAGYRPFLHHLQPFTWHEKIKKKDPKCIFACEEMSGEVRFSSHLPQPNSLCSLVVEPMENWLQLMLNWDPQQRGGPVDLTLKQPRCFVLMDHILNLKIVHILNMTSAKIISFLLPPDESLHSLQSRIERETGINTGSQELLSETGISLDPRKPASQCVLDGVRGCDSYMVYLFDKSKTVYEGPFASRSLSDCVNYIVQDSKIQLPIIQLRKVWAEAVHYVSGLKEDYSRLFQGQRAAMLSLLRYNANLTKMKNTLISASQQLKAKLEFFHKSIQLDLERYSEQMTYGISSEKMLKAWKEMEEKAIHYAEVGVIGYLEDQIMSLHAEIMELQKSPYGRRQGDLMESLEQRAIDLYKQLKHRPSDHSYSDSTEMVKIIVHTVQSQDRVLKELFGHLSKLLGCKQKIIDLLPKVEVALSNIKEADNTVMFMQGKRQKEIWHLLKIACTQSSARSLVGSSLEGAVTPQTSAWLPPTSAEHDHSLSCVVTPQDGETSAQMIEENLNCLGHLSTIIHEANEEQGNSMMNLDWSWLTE
# [7] = target: T2, Inhibitor of nuclear factor kappa-B kinase subunit alpha (Homo sapiens); conditions: at 1 µM
# [8] = target: T3, Inhibitor of nuclear factor kappa-B kinase subunit beta (Homo sapiens) (UniProt O14920); conditions: at 0.1 µM
# T3 sequence (whole entry): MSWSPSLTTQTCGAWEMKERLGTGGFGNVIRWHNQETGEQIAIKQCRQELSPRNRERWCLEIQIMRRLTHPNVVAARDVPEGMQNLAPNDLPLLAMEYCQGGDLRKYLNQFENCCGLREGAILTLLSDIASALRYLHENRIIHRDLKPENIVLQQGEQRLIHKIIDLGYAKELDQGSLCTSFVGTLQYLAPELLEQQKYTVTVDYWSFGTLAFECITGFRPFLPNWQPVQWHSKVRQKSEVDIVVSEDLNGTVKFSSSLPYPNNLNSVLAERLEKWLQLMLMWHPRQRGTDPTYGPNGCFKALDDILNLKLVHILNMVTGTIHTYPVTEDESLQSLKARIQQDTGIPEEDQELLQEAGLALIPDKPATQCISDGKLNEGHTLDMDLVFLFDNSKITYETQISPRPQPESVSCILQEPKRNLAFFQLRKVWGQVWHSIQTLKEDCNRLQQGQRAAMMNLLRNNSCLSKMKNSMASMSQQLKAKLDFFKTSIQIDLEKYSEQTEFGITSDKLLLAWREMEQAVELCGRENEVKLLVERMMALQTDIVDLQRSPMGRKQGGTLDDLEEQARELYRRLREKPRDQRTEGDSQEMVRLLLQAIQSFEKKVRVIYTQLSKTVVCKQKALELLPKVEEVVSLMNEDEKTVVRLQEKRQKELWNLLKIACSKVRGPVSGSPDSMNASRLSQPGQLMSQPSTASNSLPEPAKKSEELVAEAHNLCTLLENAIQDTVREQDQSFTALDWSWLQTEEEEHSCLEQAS
# [9] = target: T3, Inhibitor of nuclear factor kappa-B kinase subunit beta (Homo sapiens); conditions: at 1 µM
# [10] = target: T4, Inhibitor of nuclear factor kappa-B kinase subunit epsilon (Homo sapiens) (UniProt Q14164); conditions: at 0.1 µM;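 also: mean inhibition of IKKε reported, from the GSK PKIS dataset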
# T4 sequence (whole entry): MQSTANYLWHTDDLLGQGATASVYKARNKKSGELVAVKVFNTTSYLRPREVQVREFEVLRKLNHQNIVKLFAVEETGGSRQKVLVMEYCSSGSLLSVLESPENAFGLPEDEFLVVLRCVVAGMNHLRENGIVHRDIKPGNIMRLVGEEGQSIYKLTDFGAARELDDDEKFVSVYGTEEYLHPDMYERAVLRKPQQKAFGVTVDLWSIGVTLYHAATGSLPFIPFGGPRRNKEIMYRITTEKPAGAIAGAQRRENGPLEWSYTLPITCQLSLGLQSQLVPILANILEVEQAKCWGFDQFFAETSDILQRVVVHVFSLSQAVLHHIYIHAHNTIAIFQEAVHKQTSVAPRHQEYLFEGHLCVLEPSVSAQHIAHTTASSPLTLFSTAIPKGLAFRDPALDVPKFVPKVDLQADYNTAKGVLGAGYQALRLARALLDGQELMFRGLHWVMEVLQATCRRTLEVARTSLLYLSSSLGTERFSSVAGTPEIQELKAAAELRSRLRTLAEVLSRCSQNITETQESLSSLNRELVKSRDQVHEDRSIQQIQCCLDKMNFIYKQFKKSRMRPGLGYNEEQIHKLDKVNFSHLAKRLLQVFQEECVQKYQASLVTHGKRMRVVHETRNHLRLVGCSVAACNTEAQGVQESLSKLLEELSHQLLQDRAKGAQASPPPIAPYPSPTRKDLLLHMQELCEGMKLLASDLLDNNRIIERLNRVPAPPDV
# Chain of Sphingosine kinase 1 (Homo sapiens) (Q9NYA1 whole entry): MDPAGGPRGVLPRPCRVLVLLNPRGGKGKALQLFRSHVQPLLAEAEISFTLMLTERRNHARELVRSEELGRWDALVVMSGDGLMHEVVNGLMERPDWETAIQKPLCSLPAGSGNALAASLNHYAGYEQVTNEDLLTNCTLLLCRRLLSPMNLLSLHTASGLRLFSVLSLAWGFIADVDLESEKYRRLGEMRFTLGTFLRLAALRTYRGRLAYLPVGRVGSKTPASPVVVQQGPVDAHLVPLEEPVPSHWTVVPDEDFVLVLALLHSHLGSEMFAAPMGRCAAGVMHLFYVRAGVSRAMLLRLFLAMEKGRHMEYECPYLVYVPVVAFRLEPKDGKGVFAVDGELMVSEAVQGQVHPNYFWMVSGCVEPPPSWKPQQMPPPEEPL
smiles,measurement,setting,value
Fc1cccc(COc2ccc(Nc3ncnc4cc(-c5ccc[nH]5)sc34)cc2Cl)c1,inhibition,[1],4.94%
same,inhibition,[2],0.87%
same,inhibition,[3],-0.25%
same,inhibition,[4],1.61%
same,inhibition,[5],2.66%
same,inhibition,[6],2.16%
same,inhibition,[7],1.99%
same,inhibition,[8],2.5%
same,inhibition,[9],1.35%
same,inhibition,[10],2.66%
